Among all 48,000 compounds or so, about 13,000 (27%) showed an effect of 50% or more. The list shows a part of the results.
system: Wolbachia pipientis; assay: Anti-Wolbachia Cell-Based Screen; assay type: functional; parameters: scale not given: in the data most compounds retested in dose-response had high values; conditions: 5 µM

Compared with CC(NC(=O)c1cc2n(n1)CCCN(C)C2)c1cn2ccsc2n1 (centres undefined), COc1cncc(N2CCN(Cc3cccn3C)CC2)n1 is lower in “Percent Effect” value: -3.947% for the first, -11% for the second.

Compared with CC(C)(C)OC(=O)N1CC(CC(=O)NCc2ccsc2)C1, CCOC(=O)N(C)C1CCN(Cc2ccsc2)CC1 is higher in “Percent Effect” value: -134.2% for the first, -3.636% for the second.

Going from N#Cc1cccc(CNc2cc(CO)ccc2Cl)c1 to Cc1cnn(CCNCc2ccc(C#N)cc2F)c1, the “Percent Effect” value rises from -41.9% to -2.376%.

Compared with CC(=O)N[C@@H]1CN(C2CCN(c3cccc(C)c3C)CC2)C[C@H]1C(C)C, Cc1ncc(CC(=O)N2CCC(N3C[C@@H](C)O[C@@H](C)C3)CC2)c(=O)[nH]1 is lower in “Percent Effect” value: -7.453% for the first, -13.09% for the second.

Compared with Cc1ncccc1OC1(C(=O)NCc2noc(C(C)C)n2)CCNCC1, CC(C)Cc1nc(CN2CCC3(CCCO3)CCC2=O)no1 (centres undefined) is lower in “Percent Effect” value: -7.244% for the first, -10.71% for the second.

Going from CCCc1nnc(NC(=O)N2CCCC(NC(C)=O)C2)s1 (centres undefined) to CCc1nnc(Nc2cc(C)nc(C3CN(C(C)=O)CCO3)c2)s1 (centres undefined), the “Percent Effect” value rises from -6.221% to 108.4%.

First: CNc1cc(C)nc(C2CN(Cc3cc[nH]n3)CCO2)c1 (centres undefined)
Second: Cc1cncc(C2CCCN(Cc3cccn3C)C2)n1 (centres undefined)
The “Percent Effect” value of the first is lower: -11.69% for the first, 4.46% for the second.

Compared with Cl.c1cc(CNCc2ccnc(N3CCOCC3)c2)c2c(c1)OCO2, Cl.c1cc(CNCc2ccc3c(c2)CCO3)cc(N2CCOCC2)n1 is lower in “Percent Effect” value: 16.56% for the first, -6.468% for the second.

Going from COc1ccc(CNCc2ccnc(N3CCOCC3)c2)c(OC)c1 to COc1ccc(OC)c(CNCc2ccnc(N3CCOCC3)c2)c1, the “Percent Effect” value rises from -1.923% to 119.2%.

Going from COc1c(C)cc(CNCc2ccnc(N3CCOCC3)c2)cc1C.Cl to COc1cc(CNCc2ccnc(N3CCOCC3)c2)cc(Cl)c1OC, the “Percent Effect” value falls from 93.56% to -1.055%.

Compared with COc1cc(CNCc2ccnc(N3CCOCC3)c2)cc(OC)c1, COc1ccc(CNCc2ccnc(N3CCOCC3)c2)cc1OC is lower in “Percent Effect” value: 97.96% for the first, -3.598% for the second.

Going from COc1cccc(CNCc2ccnc(N3CCOCC3)c2)c1OC to Cc1ccc(OCC(=O)NCc2ccco2)nc1, the “Percent Effect” value falls from 119.8% to -11.41%.

Going from CCOc1ccccc1N(C)C(=O)c1ccc(Cl)cn1 to CCN(Cc1nccn1C)C(=O)c1ccc(NCc2ccc(C)o2)nc1, the “Percent Effect” value rises from -0.6778% to 12.06%.

Going from O=C([C@H]1C[C@H]2OCC[C@H]2N(C(=O)c2ccncc2)C1)N1CCCCO1 to O=C(CC1COCCN1C(=O)c1cscn1)c1ccccc1 (centres undefined), the “Percent Effect” value falls from 15.67% to 5.406%.

First: CC(=O)c1c(O)ccnc1C(F)(F)F
Second: Cc1cc(C)nc(CN(C)C(=O)c2cccc(CCC(C)(C)O)c2)c1
The “Percent Effect” value of the first is lower: -30.29% for the first, 33.03% for the second.

Compared with COc1ccc2c(c1)C(C(=O)N(C)CCc1scnc1C)CC(=O)N2 (centres undefined), COc1ccc(OC)c(-n2cnnc2C)c1 is lower in “Percent Effect” value: 13.25% for the first, -0.7087% for the second.

Going from CCCc1nn(C2CCN(C3CC3)C2=O)c(=O)o1 (centres undefined) to CC(c1nc(C2CC2)no1)N1CCN(Cc2ccsc2)CC1 (centres undefined), the “Percent Effect” value rises from -0.5192% to 3.758%.

Compared with CC(C)c1cc(NCC2(CO)CCC2)ncn1, Cn1c(C2CC2)nc2cc(NC(=O)C3(O)CCCC3)ccc21 is higher in “Percent Effect” value: -3.782% for the first, -3.273% for the second.

Compared with CCOc1cc(F)ccc1NC(=O)N(C(C)CS(C)(=O)=O)C1CC1 (centres undefined), Cc1ccccc1C(=O)NC[C@@H]1CCN(C(=O)c2cccn2C)C[C@H]1O is higher in “Percent Effect” value: -6.232% for the first, 2.167% for the second.

Compared with Cc1cncc(C2CCN(Cc3ccsc3)CC2)n1, Cc1cncc(C2CCN(Cc3cccn3C)CC2)n1 is higher in “Percent Effect” value: 117.4% for the first, 121.9% for the second.

Compared with CC(NC(=O)CCn1cccn1)c1cccs1 (centres undefined), CC(Cc1ccco1)NC(=O)CCn1cccn1 (centres undefined) is higher in “Percent Effect” value: -33.21% for the first, -2.22% for the second.

First: Cc1ccc(CNC(=O)CCC(=O)NCCC(C)C)o1
Second: Cc1ccn(CCC(=O)NCc2ccc(C)o2)n1
The “Percent Effect” value of the first is lower: -4.384% for the first, 96.24% for the second.

First: Cc1ccn(CCC(=O)NC(C)Cc2ccco2)n1 (centres undefined)
Second: Cc1ccn(CCC(=O)NCc2ccco2)n1
The “Percent Effect” value of the first is lower: 108% for the first, 113.3% for the second.

Going from CC(Cc1ccco1)NC(=O)CSc1nnc[nH]1 (centres undefined) to Cc1cc(C)n(CC(C)CNC(=O)CCc2ccco2)n1 (centres undefined), the “Percent Effect” value rises from -0.3206% to 10.87%.

Compared with CCC(C)NC(=O)CCn1ccc(C)n1 (centres undefined), Cc1ccn(CCC(=O)NCCc2ccco2)n1 is lower in “Percent Effect” value: 122.6% for the first, 109.8% for the second.

Going from COC(=O)CC(NC(=O)CCn1cccn1)c1ccc(C)cc1 (centres undefined) to NC(=O)NC(=O)CCn1ccc(-c2ccccc2)n1, the “Percent Effect” value rises from -17.18% to -9.301%.

Compared with O=C(CCN1C[C@H]2CC[C@@H]1CN(c1ncccn1)C2)NCc1ccco1, Cc1nc(C#N)c(N2CCC(c3nc(-c4ccccc4)no3)CC2)o1 is higher in “Percent Effect” value: -5.213% for the first, 4.008% for the second.

Source: ChEMBL document CHEMBL3988442, “University of Dundee, Small-Polar-MMV Screening Library” (2021)
